Hits are enriched below; roughly 16% of the tested compounds scored in any of these assays.
TDP1 cell CPT – qHTS for Inhibitors of human tyrosyl-DNA phosphodiesterase 1 (TDP1): qHTS in cells in presence of CPT; chicken DT40 Tdp1-/-;hTDP1 cells + 20 nM CPT, ATP luminescence, 48 h; Potency, µM (doses to about 46.2 µM), inactives show at the highest dose activity change, negative = growth inhibition, hits mostly inhibitors; 12% of 420,000 active; AID 686979, 2013; note: potency is the fitted concentration of half-maximal effect; % is set by controls: 0 for no effect and ±100 for the full control effect; nearly all actives have a fitted effect of over 55% in size
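Cell growth measured by CellTiter-Glo luminescence after a minimum 48 h, 37 C compound exposure with 20 nM CPT in Tdp1-knockout DT40 cells stably expressing hTDP1, seeded 400/well; qHTS titration format.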
uPA generation – qHTS for Inhibitors of Cell Surface uPA Generation. 0.31% of 330,000 active. cell surface uPA generation assay, qHTS. Potency, µM (titrated, usually from 38.3 µM), inactives show at the highest dose activity change, negative = inhibition, usual class: inhibitors; active = well fitted inhibition curve with a large enough effect; inconclusive = small, poorly fitted or top-dose-only effect; inactive = no such curve, though single readings can be large or run the other way; tested in mouse RAW 264.7 cells; note: potency is the fitted concentration of half-maximal effect; % is set by controls: 0 for no effect and ±100 for the full control effect; nearly all actives have a fitted effect of over 55% in size
miR-21 act – qHTS Assay for Modulators of miRNAs and/orActivators of miR-21 | 340,000 tested, under 10 active | Potency, µM (top dose mostly 38.3 µM), without a hit: at the highest dose activity change, positive = activation, usual class: activators | HeLa miR-21 FLuc reporter, luciferase, 48 h;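 note: % of control where 0% means no effect; miR-21 action dims this reporter so a rising signal means less miR-21 action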
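Using DMEM plus 10% FBS, HeLa miR-21-FLuc cells are incubated with test compounds (final up to about 40uM) for 48 hours; firefly luciferase signal is then imaged following reagent-mediated lysis.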
TDP1 block – qHTS Assay for Inhibitors of Tyrosyl-DNA Phosphodiesterase (TDP1); recombinant TDP1, AlphaScreen DNA substrate cleavage; Potency, µM (series often up to 130 µM), without a hit: top-dose activity change, negative = inhibition, actives largely listed as inhibitors; 0.28% of 350,000 active; AID 485290, 2010; note: potency is the fitted concentration of half-maximal effect; % is set by controls: 0 for no effect and ±100 for the full control effect; nearly all actives have a fitted effect of over 40% in size
Target sequence (Q9NUW8 whole entry, looked up): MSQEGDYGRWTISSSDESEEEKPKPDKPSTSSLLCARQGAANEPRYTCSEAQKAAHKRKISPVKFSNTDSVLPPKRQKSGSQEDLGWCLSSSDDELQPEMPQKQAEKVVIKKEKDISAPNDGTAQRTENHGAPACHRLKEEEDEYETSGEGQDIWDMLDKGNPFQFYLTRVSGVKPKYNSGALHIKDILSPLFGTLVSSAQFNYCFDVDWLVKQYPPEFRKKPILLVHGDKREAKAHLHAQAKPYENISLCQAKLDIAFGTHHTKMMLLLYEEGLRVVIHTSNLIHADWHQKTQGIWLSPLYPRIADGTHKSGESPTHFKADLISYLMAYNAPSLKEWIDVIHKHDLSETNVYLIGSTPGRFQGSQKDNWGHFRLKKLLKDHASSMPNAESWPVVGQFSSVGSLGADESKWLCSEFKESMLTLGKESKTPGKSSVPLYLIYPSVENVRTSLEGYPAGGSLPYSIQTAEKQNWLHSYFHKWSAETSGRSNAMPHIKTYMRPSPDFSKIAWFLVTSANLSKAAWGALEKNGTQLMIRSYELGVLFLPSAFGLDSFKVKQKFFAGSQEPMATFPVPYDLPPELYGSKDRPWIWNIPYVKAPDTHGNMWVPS
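Compounds were preincubated with Tdp1 (1 nM final) for 15 min at room temperature before substrate (15 nM final) started a 5 min reaction; beads (10 ug/ml final) were then added for 10 min before AlphaScreen detection.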
DT40 TDP1 no CPT – qHTS for Inhibitors of human tyrosyl-DNA phosphodiesterase 1 (TDP1): qHTS in cells in absence of CPT; 15% of 420,000 active; Potency, µM (series often up to 46.2 µM), for inactives: top-dose activity change, negative = growth inhibition, actives largely listed as inhibitors; DT40 Tdp1-/- hTDP1 cells, no CPT, ATP luminescence, 48 h; note: potency is the fitted concentration of half-maximal effect; % is set by controls: 0 for no effect and ±100 for the full control effect; nearly all actives have a fitted effect of over 55% in size
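Seeded 400 DT40-hTDP1 cells/well (vehicle DMSO, no 20 nM CPT); pinned compounds; ≥48 hr at 37 °C; CellTiter-Glo luminescence as viability measure.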
* = called active by the depositor. Unless noted, calls come from the whole dose curve; as a rule, active = well fitted curve in the direction sought with a large enough effect; inconclusive = small, poorly fitted or top-dose-only effect, or another doubt; inactive = no such curve, though single readings can be large; an effect the other way counts as inactive or inconclusive.

How did Cc1nn(-c2ccccc2)c2nc(N)c(C#N)c(-c3ccc(F)cc3)c12 do in these assays?
TDP1 cell CPT: 18µM*; uPA generation: 6%; miR-21 act: 1%; TDP1 block: -8%; DT40 TDP1 no CPT: 26µM*

How did COc1ccccc1C1Nc2c(sc3nc(C)cc(C)c23)C(=O)N1c1ccccc1 (stereo unspecified) do in these assays?
TDP1 cell CPT: inconclusive; miR-21 act: -58%; TDP1 block: -5%; DT40 TDP1 no CPT: inconclusive

Results for COc1cc2c(cc1OC)CN(C(=O)c1nn(Cc3ccccc3)c(=O)c3ccccc13)CC2 ?
TDP1 cell CPT: inconclusive; uPA generation: -2%; TDP1 block: 5%; DT40 TDP1 no CPT: 16µM*

What do the screens show for `COc1ccc(CNc2nc3ccccc3n2C)c(OC)c1`?
TDP1 cell CPT: inconclusive; uPA generation: 1%; miR-21 act: -43%; TDP1 block: 0%; DT40 TDP1 no CPT: 16µM*

How did CCOC(=O)c1c(C)[nH]c(CCC(=O)Nc2cc(C)cc(C)c2)c1C do in these assays?
TDP1 cell CPT: inconclusive; miR-21 act: -2%; TDP1 block: 5%; DT40 TDP1 no CPT: 23µM*

How did c1ccc(Nc2ncnc3c2oc2ccccc23)cc1 do in these assays?
TDP1 cell CPT: 10µM*; uPA generation: 6%; miR-21 act: -66%; DT40 TDP1 no CPT: inconclusive

What do the screens show for `O=C(Cn1ncc2c(=O)oc3ccccc3c21)N1CCN(c2ccccn2)CC1`?
TDP1 cell CPT: 1%; uPA generation: 1%; miR-21 act: -1%; TDP1 block: 6%; DT40 TDP1 no CPT: -16%

What do the screens show for `O=C(CN1CCN(S(=O)(=O)c2ccc(F)c(Cl)c2)CC1)N1CCc2ccccc2C1`?
TDP1 cell CPT: inconclusive; uPA generation: -5%; DT40 TDP1 no CPT: 16µM*

How did O=C(Nc1ccc2nc(-c3cccnc3)[nH]c2c1)c1ccco1 do in these assays?
TDP1 cell CPT: inconclusive; uPA generation: inconclusive; miR-21 act: -29%; TDP1 block: 5%; DT40 TDP1 no CPT: -28%

What do the screens show for `NC(=O)CSc1cn(Cc2cccc(F)c2)c2ccccc12`?
TDP1 cell CPT: 13µM*; uPA generation: -2%; miR-21 act: 23%; TDP1 block: 5%; DT40 TDP1 no CPT: inconclusive

How did O=C(c1cc(-c2ccc(Cl)cc2)on1)N1CCOCC1 do in these assays?
TDP1 cell CPT: -27%; miR-21 act: -23%; TDP1 block: 7%; DT40 TDP1 no CPT: 0%

Results for CCOC(=O)C1(Cc2ccccc2)CCN(Cc2nccn2CC)CC1 ?
TDP1 cell CPT: inconclusive; uPA generation: -1%; miR-21 act: -1%; DT40 TDP1 no CPT: inconclusive

What do the screens show for `CCCCCC(=O)N1C[C@@H](n2cc(C3CC3)nn2)[C@H](O)C[C@@H]1c1ccc(Cl)cc1`?
TDP1 cell CPT: 16µM*; DT40 TDP1 no CPT: 21µM*

What do the screens show for `Cc1cc2c(cc1C)-n1nnnc1C(N(Cc1ccccc1)Cc1ccccc1)C(=O)N2` (stereo unspecified)?
TDP1 cell CPT: inconclusive; DT40 TDP1 no CPT: 21µM*

What do the screens show for `CNCC(=O)O`?
TDP1 cell CPT: 12%; uPA generation: 19%; DT40 TDP1 no CPT: -24%

Results for CCC1(C)COC(c2ccc3c(c2)OCO3)OC1 (stereo unspecified) ?
TDP1 cell CPT: -18%; uPA generation: 0%; DT40 TDP1 no CPT: -26%

What do the screens show for `CCOc1ccc(S(=O)(=O)N2CCN(C(=O)CCOc3ccccc3C)CC2)cc1`?
TDP1 cell CPT: inconclusive; uPA generation: -8%; TDP1 block: -2%; DT40 TDP1 no CPT: 18µM*

Results for COc1cc(-c2nnc(SCC(=O)Oc3ccccc3Cl)o2)cc(OC)c1OC ?
TDP1 cell CPT: -4%; miR-21 act: 0%; TDP1 block: 6%; DT40 TDP1 no CPT: -4%

Results for C#CC[N+](CC)(CC)CC#Cc1ccccc1 ?
TDP1 cell CPT: inconclusive; uPA generation: 2%; miR-21 act: 5%; DT40 TDP1 no CPT: 18µM*

Results for Cc1[nH]n(-c2ccccc2)c(=O)c1C=Nc1cccc2cccnc12 ?
TDP1 cell CPT: 0.65µM*; uPA generation: -6%; miR-21 act: 24%; TDP1 block: 5%; DT40 TDP1 no CPT: 0.92µM*

How did CN(C)Cc1c(C(=O)N/N=C/c2ccc(OCc3c(F)cccc3Cl)cc2)nnn1-c1nonc1N do in these assays?
TDP1 cell CPT: inconclusive; uPA generation: -1%; miR-21 act: -10%; TDP1 block: 3%; DT40 TDP1 no CPT: 13µM*

What do the screens show for `CC1CCCC(C)N1C(=O)COC(=O)c1cc([N+](=O)[O-])ccc1N1CCOCC1` (stereo unspecified)?
TDP1 cell CPT: -28%; uPA generation: -5%; DT40 TDP1 no CPT: inconclusive

How did O=C(Cc1ccccc1)N1CCC(c2ccccc2)C1 (stereo unspecified) do in these assays?
TDP1 cell CPT: -5%; uPA generation: 0%; miR-21 act: -34%; TDP1 block: 3%; DT40 TDP1 no CPT: -17%

Results for COc1ccc2[nH]cc(CCN=C(NC(=O)c3ccccc3F)Nc3nc(C)cc(C)n3)c2c1 ?
miR-21 act: -13%; TDP1 block: 6%

How did c1ccc(Cn2c(NCc3ccco3)nc3ccccc32)cc1 do in these assays?
TDP1 cell CPT: inconclusive; uPA generation: 0%; miR-21 act: -10%; TDP1 block: 8%; DT40 TDP1 no CPT: 18µM*

Results for CC1CCCN(C(=O)c2ccc([N+](=O)[O-])o2)C1 (stereo unspecified) ?
TDP1 cell CPT: inconclusive; uPA generation: -23%; miR-21 act: 12%; TDP1 block: 0%; DT40 TDP1 no CPT: -20%

Results for O=C(c1cccnc1)N1N=C2CCCCCC2C1(O)C(F)(F)F (stereo unspecified) ?
TDP1 cell CPT: 10%; uPA generation: 0%; miR-21 act: -1%; TDP1 block: -8%; DT40 TDP1 no CPT: -23%

What do the screens show for `O=C(CSc1n[nH]c(=O)n1Cc1ccco1)c1ccc2c(c1)OCCO2`?
TDP1 cell CPT: -21%; uPA generation: 14%; miR-21 act: -19%; DT40 TDP1 no CPT: 1%

What do the screens show for `CCOc1ccc(/C=N/Nc2ccc(Cl)nn2)c(O)c1`?
TDP1 cell CPT: 1.2µM*; uPA generation: -4%; miR-21 act: -11%; TDP1 block: -1%; DT40 TDP1 no CPT: 0.58µM*

Screening results (PubChem BioAssay)
